Source: PubChem BioAssay (National Center for Advancing Translational Sciences (NCATS))
ELG1 genotoxic: genotoxicity induction in ELG1-luciferase HEK293T cells; HEK293T ELG1-luciferase reporter, luminescence, 16 h; Potency, µM (top dose mostly 46 µM), for inactives: at the highest dose activity change, positive = activation, actives largely listed as activators; 1.3% of 330,000 active; note: % of control where 0% means no effect; nearly all actives have a fitted effect of over 60% in size
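Cells (2,000/well) expressing the ELG1-luciferase fusion are dosed by pin tool and kept 16 hr at 37 °C, 5% CO2. Signal comes from ONE-Glo luciferase reagent after 30 min at room temperature.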
ELG1 DNA repair: ELG1-dependent DNA repair inhibition; HEK293T ELG1-luciferase reporter, luminescence, 16 h; DNA damage induced by 5-fluorouridine; Potency, µM (doses to about 46.1 µM), for inactives: at the top dose activity change, negative = inhibition, actives largely listed as inhibitors; 2.3% of 330,000 active; AID 504467; note: % is set by controls: 0 for no effect and ±100 for the full control effect; nearly all actives have a fitted effect of over 55% in size
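DMSO vehicle served as the neutral condition. Each well held 2,000 cells given 5-fluorouridine plus compound; after 16 hr at 37 °C/5% CO2, ONE-Glo was added and luciferase measured 30 min later.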
NPC1 promoter act: activates the NPC1 promoter; Potency, µM (doses to about 9.22 µM), without a hit: at the top dose activation, usual class: activators; Huh7 NPC1 promoter luciferase reporter, 24 h; 2.4% of 320,000 active; note: % of control where 0% means no effect; nearly all actives have a fitted effect of over 60% in size
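Cells: Huh7 expressing luciferase under the NPC1 promoter, 1500/well. Seeded 2 h, compound added, incubated 24 h at 37 °C. Luciferase reagent, 10 min ambient, then luminescence.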
FLuc counter: firefly luciferase modulation, counter-screen for miR-21 project; AID 588342; Potency, µM (series often up to 57.5 µM), for inactives: at the top dose activity change, negative = inhibition, most hits filed as inhibitors; 6.9% of 360,000 active; purified FLuc, Km substrates, luminescence inhibition;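 note: plate controls were vehicle for no effect and reference inhibitor for full effect; nearly all actives have a fitted effect of over 55% in size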
Target sequence (P08659 whole entry, looked up): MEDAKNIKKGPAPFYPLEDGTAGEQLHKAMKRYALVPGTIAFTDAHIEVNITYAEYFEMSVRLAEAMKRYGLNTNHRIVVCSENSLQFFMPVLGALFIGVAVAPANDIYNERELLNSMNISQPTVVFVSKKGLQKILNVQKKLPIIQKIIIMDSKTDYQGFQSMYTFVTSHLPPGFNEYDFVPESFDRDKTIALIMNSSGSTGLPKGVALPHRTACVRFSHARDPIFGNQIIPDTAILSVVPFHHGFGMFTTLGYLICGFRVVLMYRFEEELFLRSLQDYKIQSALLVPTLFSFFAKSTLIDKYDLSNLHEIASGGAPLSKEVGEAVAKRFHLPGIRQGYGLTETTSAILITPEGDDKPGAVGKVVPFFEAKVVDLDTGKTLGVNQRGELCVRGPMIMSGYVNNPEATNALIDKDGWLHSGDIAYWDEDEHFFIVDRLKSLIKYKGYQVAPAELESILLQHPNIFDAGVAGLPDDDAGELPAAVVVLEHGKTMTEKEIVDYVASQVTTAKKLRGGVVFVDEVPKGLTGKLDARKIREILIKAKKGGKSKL
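Biochemical qHTS of compounds, final roughly 60 µM downward over six points, against 10 nM purified firefly luciferase using Km concentrations of substrates (10 uM D-luciferin, 10 uM ATP) in Tris acetate pH 7.5 buffer; luminescence output.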
Rab9 prom act: activates the Rab9 promoter; Potency, µM (titrated, usually from 9.22 µM), without a hit: top-dose activation, negative = inhibition, most hits filed as activators; Huh7 Rab9 promoter-luciferase reporter, luminescence, 24 h; AID 485297; 2.8% of 320,000 active; note: % of control where 0% means no effect; nearly all actives have a fitted effect of over 60% in size
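Rab9 promoter-driven luciferase in stably transfected Huh7 cells; 1500 cells/well rested 2 h, exposed to compound in DMSO for 24 h at 37 °C, 5% CO2. Luminescence read 10 min after adding luciferase reagent at ambient temperature.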
SMN2 splice enh: increases expression of the SMN2 splice variant; HEK293 SMN2-luciferase splicing reporter, luminescence, 30-36 h; Potency, µM (highest dose often 46.1 µM), without a hit: at the top dose activity change, positive = activation, most hits filed as activators; 2.8% of 210,000 active; AID 1458; note: % of control where 0% means no effect; nearly all actives have a fitted effect of over 55% in size
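qHTS luciferase splicing reporter: luminescence rises when SMN2 exon 7 is included in transfected HEK293 cells. Compound exposure lasted 30-36 h at 37C, with 4.5 mM final sodium butyrate as control, followed by a ONE-Glo read.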
* hit, by the source's call; ? = inconclusive; · = not tested or not shown; [ ] = remark or other dose. An excerpt weighted towards active compounds, which were near 9.2% of everything screened. Calls come from the whole dose curve; as a rule, active = well fitted curve in the direction sought with a large enough effect; inconclusive = small, poorly fitted or top-dose-only effect, or another doubt; inactive = no such curve, though single readings can be large; an effect the other way counts as inactive or inconclusive. Potency is the fitted concentration of half-maximal effect.

SMILES | ELG1 genotoxic | ELG1 DNA repair | NPC1 promoter act | FLuc counter | Rab9 prom act | SMN2 splice enh
COc1cccc(NC(=O)CSc2ccc(-c3sc(C)nc3C)nn2)c1 | -22% | 21µM* | -5% | ? | 1% | ·
Cc1ccc(-c2nc3cccnc3s2)cc1NS(C)(=O)=O | ? | ? | ? | 13µM* | ? | ·
O=C(c1ccccc1)c1ccc(OCCOCCN2CCN(Cc3ccccc3)CC2)cc1 | -4% | ? | -10% | -12% | -25% | -33%
COc1ccc(-c2noc(CSc3ccccc3)n2)cc1OC | 14% | ? | ? | 13µM* | 4µM* | ·
Cc1ccc(C)c(NC(=O)c2nn(C)c3c2CS(=O)(=O)c2ccccc2-3)c1 | · | · | · | 2% | · | 2%
CC1(C)CC(NC(=O)C2CCN(S(=O)(=O)c3cccc(C(F)(F)F)c3)CC2)CC(C)(C)N1 | 2% | ? | -7% | -2% | -2% | ·
COc1ccc(/C=C2/CCOC2=O)cc1 | 2% | ? | 6% | -18% | -3% | -3%
CCC(C)Nc1nc(N)c([N+](=O)[O-])c(Nc2cc(OC)ccc2OC)n1 (configuration not stated) | -1% | 23µM* | -3% | 6% | -3% | ·
COc1ccc(/C(N)=N/OC(=O)c2ccco2)cc1OC | ? | ? | ? | ? | ? | 11µM*
O=C(Nc1ccccc1C(F)(F)F)C1CCN(S(=O)(=O)c2ccccc2)CC1 | · | · | · | -8% | · | -3%
CCOC(=O)c1c(C)[nH]c(C)c1S(=O)(=O)NCC(=O)Nc1cccc(SC)c1 | · | · | · | -9% | · | ·
Cc1cnc(C(=O)Nc2nnc(C(C)C)s2)cn1 | 9.2µM* | ? | 2.5µM* | ? | 2.8µM* | 13µM*
CCN1CCN(c2cc(C)c3cc(NC(=O)c4ccc5c(c4)OCO5)ccc3n2)CC1 | 0% | ? | -4% | ? | -5% | 9%
CC(C)C(OC(=O)CN1C(=O)COc2ccccc21)C(=O)NC1CCCC1 (configuration not stated) | 0% | -22% | 1% | 3% | 4% | -13%
COc1cc(CC(=O)Nc2nc(-c3ccccc3)c(C(C)=O)s2)cc(OC)c1OC | -10% | 8.2µM* | -4% | 0% | -9% | ·
Cc1ccc(NC(=O)Nc2ccccc2C(N)=O)cc1 | 12% | ? | 17% | 2.7µM* | 15% | ·
CN(c1ccc(C(=O)Nc2ccc3c(c2)OCCO3)cc1)S(C)(=O)=O | ? | ? | 2.2µM* | 7.6µM* | 1.6µM* | 11µM*
O=C(Cc1ccccc1)Nc1nc(-c2ccc(F)c(F)c2)cs1 | -7% | -5% | -4% | ? | 9% | ·
O=C(CSc1cn(CC(=O)N2CCCC2)c2ccccc12)Nc1cc(C(F)(F)F)ccc1Cl | · | · | · | -17% | · | ·
CC(C)Cn1c(N)c(C(=O)COC(=O)c2cccn2C)c(=O)n(C)c1=O | -7% | 9.2µM* | · | · | · | ·
CSc1ncccc1C(=O)OCC(=O)N(C)C | 1% | 6% | -1% | -1% | -2% | 26%
Cc1sc(NC(=O)c2c(F)cccc2F)nc1-c1ccccc1 | 5% | 25% | -6% | ? | 4% | ·
CC(C)c1cc(C(=O)N/N=C/c2ccco2)n[nH]1 | ? | ? | ? | 17µM* | ? | 16µM*
CCOC(=O)c1cccc(NC(=O)CCc2c(C)nn(-c3ccc(N4CCCCC4)nn3)c2C)c1 | · | · | · | 11µM* | · | ·
